Pf Dd2 growth = inhibitors of Plasmodium falciparum Dd2 growth; P. falciparum Dd2 growth, SYBR Green, 72 h; hits give low values; activity change, % at 10 µM; 2.3% of 94,000 active; AID 1159554; in the data active = activity change below about -80%; inconclusive = no clear call, values can overlap the other calls
C diff HTS = inhibitors of Clostridium difficile growth. Clostridium difficile clinical isolate growth, OD600, 24 h; hits give low values. growth activity, negative = inhibition, % at 16 µg/mL (by protocol). 0.25% of 86,000 active. AID 1259249;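 active = mean growth activity at or below -80% and every replicate also at or below -80%; inconclusive = mean at or below -80% but some replicate above -80%; inactive = mean growth activity above -80%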;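 note: 0% = DMSO wells and -100% = levofloxacin 16 µg/mL wells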
T cruzi growth-1 = blocks T. cruzi growth in NIH3T3 culture; inhibition, % at 8.34 µM; T. cruzi beta-gal in NIH3T3, GalScreen luminescence, 90 h; 5.9% of 77,000 active; AID 624255;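 active = mean inhibition above about 93%, with at least 55% of replicates each passing it, limit read from the data, passing the limit was not always enough; inconclusive = only one of those two conditions holds; inactive = neither condition holds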
T cruzi growth-2 = blocks T. cruzi growth in NIH3T3 host cells; shares compounds with T cruzi growth-1; T. cruzi beta-gal in NIH3T3, GalScreen luminescence, 90 h; inhibition, % at 8.35 µM; 72% of 5,600 active;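 active = mean replicate inhibition above about 95% and at least 55% of replicates individually reaching it, limit read from the data; inconclusive = only one of the two criteria is met; inactive = neither criterion is met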
T cruzi growth-3 = inhibitors of T. cruzi proliferation | shares compounds with T cruzi growth-1 | T. cruzi beta-gal in NIH3T3, GalScreen luminescence, 90 h | inhibition, % at 2.09 µM | 21% of 5,600 active | AID 651740;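 active = mean inhibition above about 95%, with at least 55% of replicates also reaching it, limit read from the data; inconclusive = meets just one of the two conditions; inactive = meets neither condition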;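 note: plate controls were neutral control median for no effect and positive control median for full effect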
NIH3T3 tox = cytotoxicity in mouse NIH/3T3 fibroblasts; shares compounds with T cruzi growth-1; 14% of 5,600 active; cytotoxicity (signal decrease), % at 8.35 µM; NIH/3T3 viability, CellTiter-Glo ATP luminescence, 90 h;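 active = mean signal decrease across replicates above about 35% based on untreated-well scatter, with enough replicates individually passing, limit read from the data; inconclusive = no rule stated though some were filed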;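 note: 0% = median of neutral control wells and 100% = median of positive control wells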
3T3 cytotox 2 = NIH/3T3 (mouse) viability loss | shares compounds with T cruzi growth-1 | NIH/3T3 viability, CellTiter-Glo ATP luminescence, 90 h | inhibition, % at 24.9 µM | 56% of 5,600 active;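 active = mean loss of cell viability signal at or above a set limit, and enough replicates individually reaching it; inconclusive = meets only the mean limit or only the replicate share; inactive = meets neither condition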;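 note: 0% = median of neutral control wells and 100% = median of positive control wells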
Active calls of the source: *; ? = inconclusive; . = not tested or not shown. Most compounds without a hit are left out; they make up all but 6.7% or so of the library.

SMILES | Pf Dd2 growth | C diff HTS | T cruzi growth-1 | T cruzi growth-2 | T cruzi growth-3 | NIH3T3 tox | 3T3 cytotox 2
CO[C@H]1CN(C)C(=O)c2ccc(NC(=O)Nc3ccccc3F)cc2OC[C@@H](C)N(C(C)=O)C[C@@H]1C | -6.8 | . | 28.5 | . | . | . | .
C[C@@H]1CCCCO[C@@H](CN(C)Cc2ccc(Cl)c(Cl)c2)[C@@H](C)CN([C@H](C)CO)C(=O)c2cc(NC(=O)c3ccccc3)ccc2O1 | -14.2 | 5.2 | 95.9* | 113.7* | 48.7 | 5.5 | 13.9
Cc1ccccc1-c1ccc(C2[C@H]3CNC[C@@H]2N3Cc2ccc3c(c2)OCO3)cc1 (stereo partly drawn) | 4.1 | -0.2 | . | . | . | . | .
Cc1noc(C)c1NC(=O)N(C)C[C@@H]1OCCCC[C@H](C)Oc2ccc(NC(=O)Nc3ccc(C(F)(F)F)cc3)cc2C(=O)N([C@@H](C)CO)C[C@@H]1C | -76.6 | -4.3 | 70.8 | . | . | . | .
C[C@H](CO)N1C[C@H](C)[C@H](CN(C)S(=O)(=O)c2ccccc2)Oc2cc(C#Cc3ccncc3)ccc2S1(=O)=O | -79.7 | 2.8 | 49.7 | . | . | . | .
O=C(C[C@H]1C=C[C@@H](NS(=O)(=O)c2ccc(F)cc2)[C@H](CO)O1)NCCN1CCCCC1 | 2.5 | -1.4 | -4.2 | . | . | . | .
C[C@H]1CCCCO[C@@H](CN(C)S(=O)(=O)c2cn(C)cn2)[C@@H](C)CN([C@@H](C)CO)C(=O)c2cc(NC(=O)Nc3ccccc3)ccc2O1 | -29.0 | 1.2 | 49.4 | . | . | . | .
COc1ccc(S(=O)(=O)Nc2ccc3c(c2)CC(=O)N([C@H](C)CO)C[C@@H](C)[C@@H](CN(C)Cc2ccc(Oc4ccccc4)cc2)O3)cc1 | -0.3 | 19.9 | 61.4 | . | . | . | .
CC=Cc1ccc2n(c1=O)C[C@@H]1[C@@H](CO)[C@H](C(=O)NCC3CC3)N(CCC(F)(F)F)[C@H]21 (mixture of isomers) | -20.1 | 0.8 | 111.4* | -47.2 | 3.0 | -10.4 | 6.4
CCCN(C)C[C@@H]1OCCCC[C@H](C)Oc2ccc(NS(C)(=O)=O)cc2C(=O)N([C@@H](C)CO)C[C@H]1C | -39.8 | -4.6 | ? | 54.7 | 40.4 | 2.5 | -8.9
N#C[C@H]1[C@H](c2ccc(C#Cc3ccc(F)cc3)cc2)[C@H](CO)N1C(=O)C1CCC1 | -46.4 | -14.2 | 99.2* | 111.6* | 72.4 | 11.5 | 83.0*
CN(C)C(=O)c1cccc(-c2ccc([C@H]3[C@@H](CO)N4CCCCN(C(=O)C5CCC5)C[C@@H]34)cc2)c1 | -0.6 | -4.8 | 105.3* | 91.4 | 82.9 | -1.0 | 8.3
C[C@H]1CN([C@@H](C)CO)C(=O)c2cccc(NC(=O)Nc3ccc(C(F)(F)F)cc3)c2O[C@@H]1CN(C)S(=O)(=O)c1cccs1 | -8.3 | -5.4 | 85.1 | . | . | . | .
C[C@@H]1CCCCO[C@@H](CN(C)Cc2ccccc2)[C@@H](C)CN([C@@H](C)CO)C(=O)c2cc(NS(=O)(=O)c3ccc(Cl)cc3)ccc2O1 | -44.5 | 11.1 | ? | 95.2* | 108.5* | 5.5 | 104.1*
Cc1nn(C)cc1NC(=O)C[C@@H]1CC[C@H]2[C@H](COc3ccc(NC(=O)NC(C)C)cc3C(=O)N2C)O1 | -60.9 | -2.4 | 14.8 | . | . | . | .
C[C@H]1CN([C@@H](C)CO)C(=O)c2cc(C#CC3CCCCC3)cnc2O[C@@H]1CN(C)S(=O)(=O)c1ccc(F)cc1 | -40.8 | 1.3 | 108.4* | 99.7* | 91.2 | 13.2 | 94.6*
CCCC#Cc1ccc([C@H]2[C@H](CO)N3CCCCN(CC4CCOCC4)C[C@@H]23)cc1 | ? | 5.4 | 128.7* | 86.7 | 46.9 | 15.9 | 76.7*
CO[C@@H]1CN(C)C(=O)c2cc(NC(=O)c3cccc(Oc4ccccc4)c3)ccc2OC[C@@H](C)NC[C@@H]1C | . | . | -69.3 | . | . | . | .
C[C@@H]1CCCCO[C@H](CN(C)C(=O)Cc2ccccc2)[C@H](C)CN([C@H](C)CO)C(=O)c2cc(NS(=O)(=O)c3ccccc3)ccc2O1 | -71.6 | . | . | . | . | . | .
O=C(N[C@@H]1CC[C@H](CCNC(=O)C2CC2)O[C@@H]1CO)c1ccccn1 | . | -0.1 | . | . | . | . | .
C[C@@H]1CN([C@@H](C)CO)S(=O)(=O)c2ccc(-c3ccccc3F)cc2O[C@H]1CN(C)S(C)(=O)=O | -54.3 | -3.7 | -57.1 | . | . | . | .
COc1ccc(S(=O)(=O)N2CCCCN3[C@H](CO)[C@H](c4ccc(C5=CCCC5)cc4)[C@H]3C2)cc1 | -35.3 | 30.0 | 93.8 | . | . | . | .
O=C(C[C@H]1CC[C@@H](NC(=O)Nc2ccc(C(F)(F)F)cc2)[C@@H](CO)O1)NCCN1CCCC1 | 10.0 | . | 1.9 | . | . | . | .
O=C(c1ccc(F)cc1)N1CCCCN2[C@H](CO)[C@H](c3ccc(-c4ccccc4)cc3)[C@@H]2C1 | -16.3 | 16.4 | -20.1 | . | . | . | .
COc1ccc2c3c(n(C)c2c1)[C@@H](CO)N(CC1CC1)CC31CN(C(=O)Nc2ccccc2)C1 | -61.6 | -1.0 | . | . | . | . | .
CO[C@@H]1CN(C)C(=O)c2ccc(NC(=O)Nc3ccc(C(F)(F)F)cc3)cc2OC[C@H](C)NC[C@@H]1C | -21.3 | . | 0.3 | . | . | . | .
